Assay outcomes as filed in PubChem BioAssay.
An excerpt weighted towards active compounds, which were near 8.9% of everything screened.
HPGD block: blocks human HPGD enzyme activity; P15428; purified HPGD, NADH fluorescence kinetic, PGE2 substrate; Potency, µM, for inactives: at the highest dose activity change, negative = inhibition, hits mostly inhibitors; hit rate 4.3% among 150,000; AID 894; active = well fitted inhibition curve with a large enough effect, not every such curve was filed as active; inconclusive = small, poorly fitted or top-dose-only effect, or another doubt; inactive = no such curve, though single readings can be large or run the other way; also: potency is read from the fitted curve at half-maximal effect
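NADH formation kinetics: reaction with 30 uM PGE2 and 1 mM NAD+ (final), 20 nM enzyme, Tris-HCl pH 8 with Tween 20, after 15 min compound preincubation at room temperature. Fluorescence change, last versus first of five reads.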
IMPase cell inh: IMPase inhibition in cells. P97697. inhibition (IP1 accumulation), % at 46.1 µM. AID 901. 120,000 tested, under 10 active. CHO-M1 cells, IP1 accumulation, HTRF TR-FRET ratio; active = well fitted curve in the direction sought with a large enough effect in the signal ratio, not every such curve was filed as active; inconclusive = small, poorly fitted or top-dose-only effect, or a change in a side signal; inactive = no such curve, though single readings can be large or run the other way; the % refers to the signal ratio;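 also: cells stimulated with carbachol in lithium chloride buffer; plate controls were DMSO basal wells for no effect and reference inhibitor wells for full effect; higher means more IMPase inhibition seen as more IP1 and lower FRET ratio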
Target sequence (P97697 whole entry, looked up): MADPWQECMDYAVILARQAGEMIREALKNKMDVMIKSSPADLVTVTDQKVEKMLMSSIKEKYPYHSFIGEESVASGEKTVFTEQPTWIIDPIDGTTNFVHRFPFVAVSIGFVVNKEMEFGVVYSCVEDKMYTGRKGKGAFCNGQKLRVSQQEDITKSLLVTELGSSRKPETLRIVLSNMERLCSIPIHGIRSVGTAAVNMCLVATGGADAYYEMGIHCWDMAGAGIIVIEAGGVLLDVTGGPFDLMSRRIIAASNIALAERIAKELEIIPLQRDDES
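Elevated IP1 in lysates lowers TR-FRET signal (665/620 ratio and 620 channel reported). Cells were CHO-M1, given carbachol (50 uM as added) plus 50mM LiCl, pH 7.4, 30 min, 37C; compounds titrated up to 46 uM; AC50 by Hill equation.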
ALDH1A1 inh: blocks purified human ALDH1A1 activity; P00352; Purified ALDH1A1, NADH fluorescence, propionaldehyde substrate; Potency, µM (top dose mostly 75.3 µM), without a hit: at the highest dose activity, negative = inhibition, hits mostly inhibitors; hit rate 7.3% among 220,000; AID 1030; active = well fitted inhibition curve with a large enough effect, not every such curve was filed as active; inconclusive = small, poorly fitted or top-dose-only effect, or another doubt; inactive = no such curve, though single readings can be large or run the other way;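 also: potency is read from the fitted curve at half-maximal effect; plate controls were no enzyme wells and a reference inhibitor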
ALOX12 inhib: 12-hLO (ALOX12) enzyme inhibition; purified 12-hLO, xylenol orange hydroperoxide absorbance; Potency, µM (titrated, usually from 57.1 µM), for inactives: top-dose activity change, negative = inhibition, usual class: inhibitors; hit rate 0.12% among 150,000; AID 1452; also: potency is read from the fitted curve at half-maximal effect; nearly all actives have a fitted effect of over 55% in size
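Purified human 12hLO (150 nM), preincubated 15 min with compound, then 40 uM arachidonic acid for 30 min, room temperature, Hepes pH 7.0 with 0.01% Triton X-100. Hydroperoxide detected by ferrous iron/xylenol orange; 573/405 nm absorbance ratio gives reaction progress.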
NPSR antagonist: blocks cAMP signaling of the human neuropeptide S receptor | Potency, µM (highest dose often 38.3 µM), inactives show at the top dose activity change, negative = inhibition, hits mostly inhibitors | AID 1461 | CHO-NPSR cells, cAMP TR-FRET, antagonist mode | hit rate 1% among 220,000 | Q6W5P4; also: potency is read from the fitted curve at half-maximal effect; nearly all actives have a fitted effect of over 50% in size
Target sequence (Q6W5P4 whole entry, looked up): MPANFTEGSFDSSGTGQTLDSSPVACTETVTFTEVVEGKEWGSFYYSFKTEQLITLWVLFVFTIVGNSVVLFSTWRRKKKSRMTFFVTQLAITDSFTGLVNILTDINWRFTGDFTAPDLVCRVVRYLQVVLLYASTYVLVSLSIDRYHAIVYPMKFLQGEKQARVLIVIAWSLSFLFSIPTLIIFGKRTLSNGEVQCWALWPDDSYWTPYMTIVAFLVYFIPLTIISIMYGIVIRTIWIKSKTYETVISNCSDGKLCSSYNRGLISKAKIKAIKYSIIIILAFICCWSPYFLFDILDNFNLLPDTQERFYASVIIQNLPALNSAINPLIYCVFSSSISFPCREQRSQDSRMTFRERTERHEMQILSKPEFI
IMPase Li cell: cell-permeable IMPase inhibitors with lithium potentiation; CHO-M1 cells, IP1 TR-FRET (IP-One), carbachol + lithium; hit rate 0.35% among 210,000; Potency, µM (doses to about 59.4 µM), without a hit: at the highest dose activity, negative = IMPase inhibition, hits mostly inhibitors;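 also: IP1 builds up when IMPase is blocked and the TR-FRET signal falls; potency is read from the fitted curve at half-maximal effect; plate controls were basal vehicle for no effect and high inhibitor control for full effect; nearly all actives have a fitted effect of over 50% in size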
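Steps: plate 2000 CHO-M1 cells per well and culture 16–30 h; add compound and lithium; incubate 30 min, 37C; add d2-IP1 tracer and Eu cryptate anti-IP1 antibody in lysis buffer; read after 10 min at room temperature.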
* hit, by the source's call; ? = inconclusive; / = not tested or not shown; ! = a repeat was not active; [ ] = remark or other dose. Unless noted, calls follow the shape of the dose curve; as a rule, active = well fitted curve in the direction sought with a large enough effect; inconclusive = small, poorly fitted or top-dose-only effect, or another doubt; inactive = no such curve, though single readings can be large; an effect the other way counts as inactive or inconclusive. Unless noted, % is scaled to controls: 0 for no effect and ±100 for the full control effect.

SMILES	HPGD block	IMPase cell inh	ALDH1A1 inh	ALOX12 inhib	NPSR antagonist	IMPase Li cell
CCCCn1c(=N)n(CC(O)c2ccccc2)c2ccccc21 (configuration not stated)	/	/	/	/	-10%	/
NC(=O)c1cc(C(=O)c2ccccc2Cl)c[nH]1	/	/	8.9µM*	/	13%	11%
CCC1CCCCN1C(=O)CSc1nc(-c2ccc(OC)c(OC)c2)cc(C(F)(F)F)n1 (configuration not stated)	/	-6	/	/	/	/
O=C(Nc1ccccc1N1CCOCC1)c1cccs1	-12%	-6	-1%	5%	-12%[46.1 µM]	11%
Nc1c(C(=O)c2ccccc2)sc2snc(SCC(=O)c3ccccc3)c12	-29%	3	10µM*	?	-10%[46.1 µM]	1%[38.3 µM]
CC1(C)Cc2c(C#N)c(OCC(=O)c3ccccc3)nc(-c3ccoc3)c2CO1	?	-9	0.28µM*	-7%	1%[46.1 µM]	-26%[38.3 µM]
O=C(CCCN1C(=O)/C(=C/c2ccco2)SC1=S)Nc1cccc(C(=O)O)c1	/	/	/	/	9%[7.67 µM]	/
Cc1ccc(S(=O)(=O)NCc2ccncc2)c(C)c1C	/	/	32µM*	/	-9%	2%
CC1CCN(c2c(NCC3CCC(C(=O)NCc4ccccc4Cl)CC3)c(=O)c2=O)CC1 (configuration not stated)	16µM*	/	1%	-1%	-6%	6%
O=C(O)CCC(=O)NNC(=O)c1cccc(Br)c1	1%	/	3%	4%	15%	-2%
COc1ccc(CCNC(=O)CSc2ncnc3c2oc2ccccc23)cc1OC	-15%	-18	-11%	-4%	-23%[46.1 µM]	?
Cc1ccc2oc(=O)c3cc(C(=O)NCCN4CCc5ccccc5C4)sc3c2c1	?	/	28µM*	-1%	-48%	11%
CC(NC(=O)c1cccc(F)c1)C(c1cccs1)N1CCN(C)CC1 (configuration not stated)	?	11	3%	1%	2%[46.1 µM]	23%[38.3 µM]
O=C(COc1ccccc1)Nc1ccc2c(c1)Cc1cc(NC(=O)COc3ccccc3)ccc1-2	/	-4	2%	3%	-4%[46.1 µM]	/
COc1ccc(OC)c(NC(=O)CN(c2ccccc2OC)S(=O)(=O)c2ccc(C)cc2)c1	/	6	/	/	/	/
O=C(CN(C(=O)CCC(=O)Nc1nccs1)c1ccc(F)cc1)NCC1CCCO1 (configuration not stated)	-9%	0	8%	-5%	?	-1%[38.3 µM]
COc1cc(/C=N/NS(=O)(=O)c2ccccc2)ccc1OS(=O)(=O)c1ccc(C)cc1	-19%	/	7.9µM*	2%	?	8%
O=C(Cc1ccccc1)NNC(=S)Nc1ccc(Cl)cc1	-7%	/	25µM*	-1%	-2%	-15%
Oc1ccc(/C=N/n2c(-c3ccco3)csc2=Nc2cccnc2)c(O)c1	-14%	/	-5%	2%	-4%	13%
O=C(c1ccccc1)c1coc2ccc(O)c(Cl)c12	14µM*	-1	?	-9%	-27%[46.1 µM]	31%[38.3 µM]
COc1ccc(CNCC(=O)Nc2ccccc2-n2cccc2)cc1	/	/	28µM*	/	-9%	14%
C=CCn1c(CSc2nc3ccccc3s2)n[nH]c1=S	18µM*	-2	11µM*	-5%	-5%[46.1 µM]	-7%[38.3 µM]
CCOc1nc(S(=O)(=O)c2ccc(C)cc2)c(Cl)s1	-9%	0	7%	-15%	-13%[46.1 µM]	11%[38.3 µM]
CCCN(CCC)S(=O)(=O)c1ccc(C(=O)N2CCC(=O)c3ccccc32)cc1	-12%	13	18µM*	-16%	-15%[46.1 µM]	15%[38.3 µM]
Cc1ccc(P(C)(=O)c2ccc(C)cc2)cc1	?	5	3%	-1%	0%[46.1 µM]	-10%[38.3 µM]
SMILES	HPGD block	IMPase cell inh	ALDH1A1 inh	ALOX12 inhib	NPSR antagonist	IMPase Li cell
Cc1ccc(C(=O)NNC(=O)CSc2nnc3c(n2)[nH]c2ccc(F)cc23)cc1	-19%	3	-7%	3%	-12%[46.1 µM]	-10%[38.3 µM]
COc1ccc(NC(=O)CNS(=O)(=O)c2cccc3nonc23)c(OC)c1	?	-13	13µM*	-7%	-8%[46.1 µM]	15%[38.3 µM]
O=S(=O)(c1ccccc1)N1CCC2(CC1)CN(c1ccccc1)C2	-8%	/	14µM*	-7%	/	-5%
CC1CCN(Cc2c(O)ccc3c2O/C(=C\c2ccco2)C3=O)CC1	-18%	/	25µM*	-10%	-23%	2%
COc1cccc(Cn2nnc(C(=O)Nc3cc(C)ccc3OC)c2N)c1	?	10	?	-7%	-26%[46.1 µM]	25µM*
O=C(Nc1ccccc1-c1ccccc1)c1cccc(C(F)(F)F)c1	-6%	0	?	-2%	-15%[46.1 µM]	10%
Cc1nc(NC(=O)CCl)sc1C(=O)N(C)C	/	/	32µM*	/	44%	5%
COc1ccc(-c2cc(C(=O)N3CC4(C)CC3CC(C)(C)C4)no2)cc1OC (configuration not stated)	-25%	3	-15%	-3%	?	13%[38.3 µM]
CCc1nn(CC(=O)Nc2ccc(Br)c(C)c2)c(=N)s1	/	/	11µM*	/	-27%	1%
COc1cccc(CNC(=O)C23CN(Cc4ccccc4)CC2C(c2ccc([N+](=O)[O-])cc2)=NO3)c1 (configuration not stated)	-8%	4	?	5%	-25%[46.1 µM]	7%[38.3 µM]
CCN(CC)c1ccc(NC(=O)CN2CCN(CC(=O)Nc3ccc(F)cc3)CC2)cc1	1%	7	-6%	-1%	-12%[46.1 µM]	24%[38.3 µM]
COc1ccc(-c2nnc(SCC(=O)NC(=O)NCc3ccco3)o2)cc1	20µM*	2	22µM*	1%	-10%[46.1 µM]	-29%[38.3 µM]
COc1ccc(OC)c(C2CC(=O)N3CN(c4cccc(Cl)c4)CSC3=C2C#N)c1 (configuration not stated)	-20%	4	35µM*	?	0%[46.1 µM]	6%[38.3 µM]
Cn1c(=O)c2c(nc(N3CCCCCC3)n2CC(=O)c2ccccc2)n(C)c1=O	-12%	-6	4.5µM*	2%	0%[46.1 µM]	1%[38.3 µM]
COc1ccc(CSc2n[nH]c(C)n2)cc1[N+](=O)[O-]	-27%	/	10µM*	-7%	8%	4%
COc1ccc(S(=O)(=O)O/N=C2\CCSc3ccc(C)cc32)cc1	-7%	2	7.1µM*	1%	-7%[46.1 µM]	60%[38.3 µM]
Cc1cccc2sc(NC(=O)CN3C(=O)C4CC=CCC4C3=O)nc12 (configuration not stated)	/	/	?	/	-2%	-5%
O=C(C1CC1)N1CCc2[nH]c3ccccc3c2C1	-8%	7	1%	-3%	1%[46.1 µM]	5%
Cc1ccc2nc(NC(=O)C3CC(=O)N(Cc4ccco4)C3)sc2c1 (configuration not stated)	/	/	-11%	/	-11%	-6%
CCCS(=O)(=O)N1CCN(Cc2ccccc2C(F)(F)F)CC1	-7%	3	?	-15%	2%[46.1 µM]	-7%[38.3 µM]
